Gal4-VP16 FLuc: counter-screen for ROR gamma inhibitors: Gal4-VP16 reporter | Drosophila S2 Gal4-VP16 UAS-luciferase, luminescence, 20 h | Potency, µM (top dose mostly 53.6 µM), usual class: inhibitors | 310,000 compounds, 3.5% hits | AID 2546;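 note: Gal4-VP16 expression switched on by copper sulfate through the metallothionein promoter; nearly all actives have a fitted effect of over 50% in size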
TGFb inhibitor: inhibitors of TGF-b signaling. HepG2 CAGA-GFP TGF-b/SMAD3 reporter, GFP fluorescence, 18 h; TGF-beta stimulated, 500 pg/mL final. 410,000 compounds, 1.2% hits. Potency, µM (highest dose often 46.1 µM), hits mostly inhibitors. AID 588855; note: nearly all actives have a fitted effect of over 65% in size
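Read-out: total well GFP (ex488/em500-530) summed from mean per-cell fluorescence. Cells: HEPG2 CAGA-GFP, 1% FBS DMEM, 18 h at 37 degrees C with 500 pg/mL final TGF-beta. Unstimulated wells served as the full-inhibition control; stimulated DMSO wells = 0%.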
ATXN viability: reduces viability in counter-screen for ATXN expression inhibitors. AID 651635. 400,000 compounds, 0.49% hits. Potency, µM (titrated, usually from 56.7 µM), most hits filed as cytotoxic. S2 cells (HEK-293 line with an ATXN2-luciferase reporter) viability, CellTiter-Fluor protease fluorescence, 24 h; note: nearly all actives have a fitted effect of over 40% in size
HepG2 viability: counter-screen for TGF-b inhibitors: cytotoxicity in HepG2 cells. HepG2 CAGA-GFP viability, ATP luminescence, 18 h. Potency, µM (series often up to 46.1 µM), actives largely listed as cytotoxic. 410,000 compounds, 0.76% hits
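CellTiter-Glo luminescence gave cytotoxicity after 18 hours at 37 degrees C. The cells were HepG2 CAGA-GFP in 1% FBS DMEM, stimulated with 500 pg/mL TGF-beta after compound addition. %Activity was normalised to no-cell wells (complete cell-killing) and DMSO (no toxicity), and curves were fitted and classified.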
ATXN2 expr inh: ATXN2 expression inhibition. HEK-293 ATXN2-luciferase reporter, luminescence, 24 h. Potency, µM (top dose mostly 57 µM), usual class: inhibitors. 360,000 compounds, 0.72% hits; note: nearly all actives have a fitted effect of over 55% in size
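qHTS (up to 57 uM final) was run with 24 h compound exposure of reporter cells at 37 °C. Each well was multiplexed: SteadyGlo luminescence measured ATXN2-luciferase expression after a fluorogenic Gly-Phe-AFC viability readout (25 uM final).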
RORgamma inh: inhibitors of mouse ROR gamma transcriptional activity; P51450; Drosophila S2 Gal4-RORgamma UAS-luciferase reporter, 20 h; Potency, µM (top dose mostly 53.6 µM), hits mostly inhibitors; 310,000 compounds, 5.4% hits; AID 2551; note: nearly all actives have a fitted effect of over 60% in size
Target sequence (P51450 whole entry, looked up, the tested form may be a part): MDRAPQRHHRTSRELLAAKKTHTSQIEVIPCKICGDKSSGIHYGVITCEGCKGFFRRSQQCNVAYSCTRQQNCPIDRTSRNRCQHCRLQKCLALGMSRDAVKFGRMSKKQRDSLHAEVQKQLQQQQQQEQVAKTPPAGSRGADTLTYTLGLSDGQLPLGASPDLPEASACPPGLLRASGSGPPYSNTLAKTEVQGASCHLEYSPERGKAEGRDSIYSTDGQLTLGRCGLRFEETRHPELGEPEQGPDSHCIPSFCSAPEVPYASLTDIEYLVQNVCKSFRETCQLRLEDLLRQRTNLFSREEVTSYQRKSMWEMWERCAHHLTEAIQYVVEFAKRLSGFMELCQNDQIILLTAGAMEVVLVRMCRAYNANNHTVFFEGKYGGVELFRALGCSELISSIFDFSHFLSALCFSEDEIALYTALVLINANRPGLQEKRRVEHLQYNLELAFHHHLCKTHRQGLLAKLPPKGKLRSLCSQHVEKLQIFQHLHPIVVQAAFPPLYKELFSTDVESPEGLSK
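A Gal4/UAS one-hybrid system in insect cells: metallothionein-promoter Gal4–ROR gamma fusion plus Photinus luciferase reporter. Copper sulfate 700 uM final, 20 hr ambient incubation, luminescent detection after 10 min with reagent.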
Numbers stand for hits; [ ] = remark or other dose. Hits are enriched below; roughly 6.1% of the tested compounds scored in any of these assays. Calls come from the whole dose curve; as a rule, active = well fitted curve in the direction sought with a large enough effect; inconclusive = small, poorly fitted or top-dose-only effect, or another doubt; inactive = no such curve, though single readings can be large; an effect the other way counts as inactive or inconclusive.

What do the screens show for `Cc1cccc(/C=N/NC(=O)c2ccncc2)n1`?
Gal4-VP16 FLuc: inactive; TGFb inhibitor: inactive; ATXN viability: inactive; HepG2 viability: inactive; RORgamma inh: inactive

What do the screens show for `Fc1ccc(-c2n[nH]c(=S)n2-c2ccc3c(c2)OCCO3)cc1`?
Gal4-VP16 FLuc: inactive; TGFb inhibitor: inactive; ATXN viability: inactive; HepG2 viability: inactive; RORgamma inh: 12.6µM

Results for Cn1nc(C(=O)NCCN2Cc3ccccc3OC(c3ccsc3)C2)c2ccccc2c1=O (centres undefined) ?
ATXN viability: inactive

What do the screens show for `COc1cc(=O)n2c(c1C(=O)N(C)Cc1cscn1)CCN(C(=O)c1cccc(C)c1C)CC2`?
ATXN viability: inactive

How did CSCCC(NS(=O)(=O)c1ccc2c(c1)oc(=O)n2C)C(=O)N1CCN(c2cc(Cl)ccc2C)CC1 (centres undefined) do in these assays?
TGFb inhibitor: inactive; HepG2 viability: inactive

What do the screens show for `Cc1nc([N+](=O)[O-])c(NCCO)n1Cc1ccccc1`?
Gal4-VP16 FLuc: inactive[10 µM]; TGFb inhibitor: inactive; ATXN viability: inactive; HepG2 viability: inactive; ATXN2 expr inh: inactive; RORgamma inh: inactive

How did CC1C/C(=C/c2cccn2C)C(=O)/C(=C/c2cccn2C)C1 (centres undefined) do in these assays?
Gal4-VP16 FLuc: inconclusive; TGFb inhibitor: inactive; ATXN viability: inactive; HepG2 viability: inactive; ATXN2 expr inh: inactive; RORgamma inh: 13µM

What do the screens show for `COc1cc(/C=C2\COC/C(=C\c3ccc(O)c(OC)c3)C2=O)ccc1O`?
Gal4-VP16 FLuc: inconclusive; TGFb inhibitor: 6.3µM; HepG2 viability: inactive; ATXN2 expr inh: inconclusive; RORgamma inh: inconclusive

What do the screens show for `Cc1cc(Sc2nnc(N)s2)c2ccccc2n1`?
Gal4-VP16 FLuc: 11µM; TGFb inhibitor: 7.1µM; ATXN viability: 25µM; HepG2 viability: inactive; ATXN2 expr inh: inconclusive; RORgamma inh: 7.9µM

How did CCC(O)c1nc2ccccc2n1Cc1cccc(Cl)c1 (centres undefined) do in these assays?
TGFb inhibitor: inactive; HepG2 viability: inactive

How did CC(C)CC(=O)NC(=S)Nc1cccc(NC(=O)c2ccccc2Cl)c1 do in these assays?
Gal4-VP16 FLuc: inconclusive; TGFb inhibitor: inactive; ATXN viability: inactive; HepG2 viability: inactive; ATXN2 expr inh: inactive; RORgamma inh: inconclusive

What do the screens show for `CCN(CC)C(=O)c1ccc(-c2cccs2)s1`?
Gal4-VP16 FLuc: inactive; TGFb inhibitor: inactive; ATXN viability: inactive; HepG2 viability: inactive; ATXN2 expr inh: inactive; RORgamma inh: inactive

Results for Cc1cccc(OCCCCc2c(C)n[nH]c2C)c1C ?
Gal4-VP16 FLuc: inconclusive; TGFb inhibitor: inactive; ATXN viability: inactive; HepG2 viability: inactive; ATXN2 expr inh: inactive; RORgamma inh: 14µM

What do the screens show for `Cc1cc(C)n(-c2ccc(C(=O)N3CCC(CO)(Cc4ccccc4)CC3)cc2)n1`?
Gal4-VP16 FLuc: inconclusive; TGFb inhibitor: inconclusive; HepG2 viability: inactive; ATXN2 expr inh: inactive; RORgamma inh: 2.51µM

What do the screens show for `O=C(Nc1ccc(N2CCCCC2)cc1)c1ccc([N+](=O)[O-])o1`?
Gal4-VP16 FLuc: inconclusive; TGFb inhibitor: inconclusive; ATXN viability: inconclusive; HepG2 viability: inactive; ATXN2 expr inh: inactive; RORgamma inh: inconclusive

How did COc1cc(=O)n2c(c1C(=O)N(C)Cc1nccs1)CCN(Cc1cc(C)cc(C)c1)CC2 do in these assays?
ATXN viability: inactive

Results for Nc1nccc(-c2ccc3noc(-c4ccc(Cl)cc4)c3c2)n1 ?
ATXN2 expr inh: inactive

What do the screens show for `C=CCOC(=O)N[C@@H](c1ccccc1)[C@@H](C)[N+](=O)[O-]`?
Gal4-VP16 FLuc: inactive; RORgamma inh: inactive

Results for COC(=O)CC(NC(=S)NC(=O)c1ccccc1)c1ccc(Br)cc1 (centres undefined) ?
Gal4-VP16 FLuc: inconclusive; TGFb inhibitor: inactive; ATXN viability: inactive; HepG2 viability: inactive; RORgamma inh: 13µM
